# Most compounds without a hit are left out; they make up all but 2.7% or so of the library.
# KDM5B inhibitor: blocks human KDM5B histone demethylase activity | KDM5B demethylase, FDH-coupled NADH fluorescence (FDH is formaldehyde dehydrogenase) | Potency, µM (highest dose often 57.7 µM), hits mostly inhibitors | 220,000 tested, 2.6% active | AID 1347165; active = well fitted inhibition curve with a large enough effect; inconclusive = small, poorly fitted or top-dose-only effect; inactive = no such curve, though single readings can be large or run the other way; note: potency is the fitted concentration of half-maximal effect; 0% is about no effect; nearly all actives have a fitted effect of over 70% in size
#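 Coupled FDH/NAD⁺ fluorescence readout. KDM5BΔAP 200 nM final; compound titration, 10 min RT preincubation; substrate mix 12.5 µM H3K4me3, 25 µM 2-OG, 50 µM Fe(II), 100 µM ascorbate, 0.25 mM NAD⁺, 0.25 U/mL FDH; ΔRFU over 30 min.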
# IP6K1 inhibitor: inhibitors of human IP6K1; IP6K1 kinase, ADP-Glo luminescence, 2 h; hits give low values; 140,000 tested, 0.81% active; activity change, % (series mostly up to about 58 µM); Q92551; in the data active = activity change below about -25%; note: % is set by controls: 0 for no effect and ±100 for the full control effect
# Target sequence (Q92551 whole entry, looked up): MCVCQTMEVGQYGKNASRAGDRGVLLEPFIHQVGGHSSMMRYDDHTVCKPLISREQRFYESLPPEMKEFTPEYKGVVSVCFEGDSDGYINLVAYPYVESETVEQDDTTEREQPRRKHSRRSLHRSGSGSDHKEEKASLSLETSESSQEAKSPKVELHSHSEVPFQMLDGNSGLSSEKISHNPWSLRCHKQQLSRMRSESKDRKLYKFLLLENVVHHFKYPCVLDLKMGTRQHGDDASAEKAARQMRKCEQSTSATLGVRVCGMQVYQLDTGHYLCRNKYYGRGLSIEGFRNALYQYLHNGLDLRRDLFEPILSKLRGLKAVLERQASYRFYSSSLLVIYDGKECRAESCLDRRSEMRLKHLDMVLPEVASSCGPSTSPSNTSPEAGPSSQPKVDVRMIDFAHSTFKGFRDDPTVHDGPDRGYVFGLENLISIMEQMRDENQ
#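 ADP-Glo luminescence measures ADP made by human IP6K1 during a 2 h RT reaction with ATP/IP6 (mix at 1.3 mM/130 uM); top library doses 57.5 and 19.1 uM final.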
# The depositor's hits bear a star; i = inactive; ? = inconclusive; . = no result given.
SMILES,KDM5B inhibitor,IP6K1 inhibitor
CCOc1ccc(NC(=O)CSCc2cc(=O)n3ccccc3n2)cc1,i,.
CN1CC(C(=O)NC2Cc3ccccc3C2)NC1=O (configuration not stated),.,-10.2
CCCc1noc(-c2cccn3c(CNC(=O)CC4CCCCC4)nnc23)n1,?,17.8
COc1cc(-c2onc(C)c2C(=O)NCCCCc2ccccc2)cc(OC)c1OC,25.1µM*,-4.1
O=C(c1ccc(F)c(F)c1)N1C[C@@H](CO)[C@H](c2nc(C3CC3)no2)C1,i,5.5
O=C(c1cc(Br)cn2ccnc12)N1CCC(N2CCCCC2)CC1,28.2µM*,-11.0
CNC(=O)c1cc(Nc2cccc(N(C)C)c2)cc2c1OCCN2Cc1cccnc1,?,-19.0
COc1ccc(-c2nccn3cc(C(=O)NCCN4CCCCC4)nc23)cc1,20µM*,3.1
CCNC(=O)C1CCN(C(=O)c2ccc3nc(-c4ccccc4)cn3c2)C1 (configuration not stated),28.2µM*,-0.9
Cc1cc(C(=O)N2CCCC(c3nc(C4CCOCC4)no3)C2)n(C)n1 (configuration not stated),i,-5.0
CC(=O)N1CCc2cc(NC(C)C(=O)Nc3ccccc3OC(F)F)ccc21 (configuration not stated),i,.
COc1ccc(CC(=O)NC2CCN(c3cc(-c4ccc(F)cc4)[nH]n3)C2)cc1 (configuration not stated),?,4.6
CCC1(O)CCC12CCN(C(=O)CCC1CCCC1)CC2 (configuration not stated),.,10.3
CC(C)NC(=O)C1CCCN(c2nc3ncccc3o2)C1 (configuration not stated),20µM*,-2.4
CN1CCOc2c(C(=O)NCc3cccnc3)cc(-c3ccccc3O)cc21,31.6µM*,-17.8
CC(C)(C)c1ccc2[nH]c(C(C)(C)C)c(C=O)c2c1,i,.
CCCCn1c(CCNC(=O)c2cccs2)nc2ccccc21,i,.
COc1ncccc1-c1ncc2c(n1)OCCN(c1cccc(C(F)(F)F)c1)C2=O,i,-9.6
COCC(=O)N1CC[C@H](c2nnc(-c3ccc(C)cc3)o2)C1,i,13.5
O=C(c1nn(Cc2ccccc2)c(=O)c2ccccc12)N1CCN(c2ccc([N+](=O)[O-])cc2)CC1,i,.
O=C(c1ccc(Cl)cc1)N1CC2(CCCN2Cc2cccnc2)Cc2ccccc21 (configuration not stated),i,-11.9
CC(=O)NC1(C)CCN(Cc2ccc(-c3ccc(N4CCOCC4)cc3)cc2)C1 (configuration not stated),28.2µM*,-7.7
COc1ccc(-c2cnc3n[nH]c(-c4ccc(F)cc4C)c3n2)cc1OC,31.6µM*,16.7
Cn1c(=O)c(-c2cccc(Cl)c2)c(O)c2ccccc21,i,.
Cc1noc(C)c1S(=O)(=O)N1CCCC2(C1)Nc1cccnc1NC2=NC1CCCC1 (configuration not stated),22.4µM*,0.0
SMILES,KDM5B inhibitor,IP6K1 inhibitor
O=C(CCc1ccccc1)N1CCCC2(C1)Nc1cccnc1NC2=NC1CCCC1 (configuration not stated),25.1µM*,1.6
CC(Cc1ccncc1)Nc1nccc(-c2cnn(-c3ccccc3F)c2)n1 (configuration not stated),28.2µM*,9.2
Clc1ccccc1C1(c2ccnc(NC3CCC3)n2)CCNCC1,?,14.3
O=C(Cc1c[nH]c2ncc(-c3ccccc3)cc12)NC1CC1,?,-17.2
COc1cccc(-c2cc(-c3ccc(=O)[nH]c3)c3cncn3c2)c1,?,-15.4
Cc1cc(NC(=O)c2cc(-c3ccc(Cl)cc3)on2)no1,i,.
O=C(NC1CCCCCC1)c1ccc2oc(-c3ccncc3)nc2c1,.,4.4
COCCCNC(=O)c1cn2cc(-c3cccc(C(F)(F)F)c3)sc2n1,.,6.8
CCCCCC(=O)N1C[C@@H](CO)[C@@H]2Oc3c(F)cccc3[C@@H]21,.,21.2
CC(C)C(=O)Nc1cccc(NC(=O)Nc2cccc(Cl)c2)c1,i,.
CC(C)(C)OC(=O)N1Cc2ccccc2C[C@H]1C(=O)Nc1ccc2c(c1)OCCO2,i,.
CCC(=O)N1CCc2cn(C)c3cccc(c23)C1,?,12.2
CCOc1ccc2c(-c3cc4cccc(OCC)c4oc3=O)cc(=O)oc2c1,i,.
COc1cccc(-c2cc3c(=O)n(CCNC(=O)c4cc(Cl)ccc4F)ccn3n2)c1,25.1µM*,-13.3
COc1ccc(CNC(=O)c2cc(-c3ccc(F)cc3)nc3c2cnn3C)cc1,.,-11.4
COc1ccc(C(=O)N2CCC(N3CCCNC3=O)CC2)cc1,i,13.8
CN1CCOc2c(C(=O)NCc3cnn(C)c3)cc(-c3ccccc3O)cc21,28.2µM*,-15.2
O=C1CC2(CCN(Cc3cccnc3)CC2)Oc2cc(Cl)ccc21,i,6.6
Cc1noc2c(-c3cccnc3NC3CCC(O)CC3)cc(-c3ccccc3)nc12 (configuration not stated),?,-7.2
COc1ccc(-c2cnc3[nH]cc(CC(=O)N4CCCC4)c3c2)cc1,35.5µM*,-11.1
Cn1cccc1C(=O)N1CCCC(c2nnnn2C)C1 (configuration not stated),?,-6.1
Cc1ccc(CNC(=O)CC(C)Cc2nnc3c(=O)n(-c4cccc(F)c4)ccn23)cc1 (configuration not stated),i,.
CCN1CCN(C(=O)c2ccc(-c3nnc4ccc(NC(=O)C5CC5)cn34)cc2)CC1,28.2µM*,-7.5
COc1ccc(-c2nccn3cc(C(=O)NCc4nc5ccccc5n4C)nc23)cc1,7.94µM*,16.0
Cc1nn(-c2ccccc2)c2c1C(C)N(C1CCN(C(=O)C3CCCC3)C1)C2=O (configuration not stated),.,-0.8
SMILES,KDM5B inhibitor,IP6K1 inhibitor
O=C(c1cc(-c2ccc(O)cc2)n[nH]1)N1CCCC(CCc2ccc(F)cc2)C1 (configuration not stated),i,5.3
O=C(NCc1nnc2ccc(-c3ccccc3)nn12)c1ccc(F)c(F)c1,28.2µM*,-3.6
CCOC(=O)[C@@H]1CN(C(=O)c2csc(-c3cccs3)n2)[C@H]2c3cccc(F)c3O[C@@H]12,.,9.3
CNC(=O)c1cc(C2CC2)nc2c1c(C1CCCN(C(=O)c3ccccc3OC)C1)nn2C (configuration not stated),.,-6.8
CCN1CCCC1CNC(=O)C1CCCC1 (configuration not stated),i,.
CCCn1c(=O)n(CC(=O)Nc2cccc(OC)c2)c(=O)c2c1nc(C)n2CCOC,i,.
Cc1noc(-c2ccn3c(CNC(=O)c4cccc(Cl)c4)nnc3c2)n1,i,8.0
O=C(NCCN1CCCCC1)c1cccnc1N1CC2CC(C1)[C@H]1CCCC(=O)N1C2 (some centres not stated),28.2µM*,-1.5
O=C(NCCN1CCCCC1)c1ccc(-c2ccc(N3CCSCC3)nc2)cc1,28.2µM*,-1.3
COc1ccccc1CNC(=O)C(C)N1CCC(c2nc3cc(Cl)ccc3s2)CC1 (configuration not stated),i,.
COC(=O)CNC(=O)c1ccc2ccccc2c1,i,.
NC(=O)Cn1ccc2cc(OCC3CCN(C(=O)COc4ccccc4)CC3)cnc21,35.5µM*,-8.0
COc1cc(F)ccc1-c1nc(N2CCOCC2)cc2c1CN(CC(F)(F)F)C2=O,31.6µM*,7.8
O=C(Nc1ccc2ncnc(N3CCCCC3)c2c1)c1cncc(Br)c1,28.2µM*,12.7
COc1ccc(-c2nc3c(c(=O)[nH]2)CCN(C(=O)COc2ccccc2C)C3)cc1,25.1µM*,1.9
c1cc2nc(-c3ccsc3)[nH]c2cn1,?,2.8
O=C(NC1CCN(c2cc(-c3cccs3)[nH]n2)C1)c1cccc(Br)c1 (configuration not stated),7.94µM*,2.1
Cc1ccccc1-c1nc2cc3c(cc2cc1CN1CCC[C@H]1CO)OCO3,?,2.7
Cc1ccc(CNC(=S)Nc2ccccc2Cl)cc1,i,.
Cn1nccc1OCc1cn2c(=O)n(C)cc(-c3ccsc3)c2n1,?,-4.9
COc1cccc(-c2ccnc3nc(C4CCC4)nn23)c1,28.2µM*,-10.4
Cc1ccc(-c2cc(C(F)(F)C(F)F)[nH]n2)cc1,i,.
Fc1cccc(Cl)c1/C=N/N=C1c2ccccc2-c2ccccc21,i,.

# Screening data: PubChem, National Center for Advancing Translational Sciences (NCATS)
